D2 PAM-1 – positively modulates the human D2 dopamine receptor allosterically; P14416; HEK293 T-REx D2, calcium flux, EC20 dopamine potentiation; potentiation, % at 10 µM; hit rate 0.34% among 340,000;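 active = potentiation over 3 SD above the plate norm, cut at about 30% in these data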; also: 0% is about no effect
Target sequence (P14416 whole entry, looked up): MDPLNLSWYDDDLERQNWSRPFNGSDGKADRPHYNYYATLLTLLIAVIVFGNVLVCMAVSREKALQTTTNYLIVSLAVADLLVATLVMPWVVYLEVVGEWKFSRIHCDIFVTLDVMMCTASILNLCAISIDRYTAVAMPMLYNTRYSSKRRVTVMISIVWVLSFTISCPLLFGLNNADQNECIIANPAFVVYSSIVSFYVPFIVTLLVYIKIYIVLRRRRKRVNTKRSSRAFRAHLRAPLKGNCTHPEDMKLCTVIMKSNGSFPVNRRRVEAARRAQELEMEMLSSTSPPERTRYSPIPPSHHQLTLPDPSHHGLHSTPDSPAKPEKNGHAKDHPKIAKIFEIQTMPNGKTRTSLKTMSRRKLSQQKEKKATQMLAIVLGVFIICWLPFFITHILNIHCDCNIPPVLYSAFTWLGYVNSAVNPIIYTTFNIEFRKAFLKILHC
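Tetracycline-induced HEK293 T-REx cells force-coupled to calcium signalling expressed D2; compounds were pin-added after a 10 s baseline, read kinetically 180 s, then an EC20 dopamine challenge followed with a further 180 s calcium read.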
D2 ag-1 – agonists of human D2 dopamine receptor; HEK293 T-REx D2 cells, calcium flux agonist mode; activation, % at 2 µM; P14416; AID 485358; hit rate 0.53% among 340,000;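 active = activation over 3 SD above normal in the single-dose calcium agonist read, cut at about 30% in these data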; also: 0% is about no effect
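Calcium-flux readout, 1 cycle/sec over 180 s following compound pin transfer, in inducible HEK293 Trex D2 cells (force-coupled); dopamine controls included. Positive calcium responses during this window marked compounds as potential agonists.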
D2 ag-2 – agonists of human D2 dopamine receptor (beta-arrestin). DiscoveRx PathHunter D2 beta-arrestin, luminescence, 90 min; 100% = 57 uM dopamine signal. hit rate 0.084% among 360,000. P14416. activation, % (no concentration beside the values); in the data active = activation above about 40%; inconclusive = between about 15% and that limit
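DiscoveRx PathHunter D2 beta-arrestin cells (2,100/well) attached overnight, then compound-stimulated 90 min at 37 C in HBSS/10 mM HEPES/0.1% Tween-20 buffer; beta-galactosidase complementation read by luminescence after 1 h at ambient temperature. Dopamine 57 uM final (EC100) as control.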
D2 PAM-2 – positive allosteric modulators of human D2 dopamine receptor | AID 624464 | P14416 | DiscoveRx D2 beta-arrestin cells, luminescence, 90 min; 100% = 57 uM dopamine signal | potentiation, % (test concentration not listed) | hit rate 0.23% among 360,000; in the data active = potentiation above about 50%; inconclusive = mostly about 30% to 49%
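PathHunter D2 cells, attached overnight at 37 deg C, received compound in DMSO plus dopamine at EC20 (50 nM final) for 90 min at 37 deg C. Beta-arrestin recruitment was read as luminescence after 1 h with detection reagent at ambient temperature.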
D2 antag – D2 dopamine receptor (human) antagonism; P14416; HEK293 TREx D2 cells, calcium flux, dopamine EC80; inhibition, % at 10 µM; hit rate 2% among 340,000; AID 485344; in the data active = inhibition above about 30%; inactive = below that, where a call was filed; also: 0% is about no effect
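In this primary screen, negative modulation is detected by tracking calcium flux after an EC80 dopamine challenge in inducible HEK293 T-REx D2 cells preexposed to test compound for 180 s.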
Numbers without * were called inactive; ? = inconclusive; . = not tested or not shown. Hits are enriched below; roughly 2.4% of the tested compounds scored in any of these assays.

SMILES | D2 PAM-1 | D2 ag-1 | D2 ag-2 | D2 PAM-2 | D2 antag
CCC(C)NC(=O)Cn1cc(S(=O)(=O)N2CCCC2)c(S(=O)(=O)N2CCCC2)c1 (configuration not stated) | -3 | -1 | -5 | 1 | 9
COc1ccc2cc(C(=O)/C=C/c3cc(OC)c(O)c(OC)c3)ccc2c1 | 3 | 4 | -4 | -4 | 16
CCn1cc(S(=O)(=O)N2CCN(Cc3cccc(Cl)c3)CC2)cn1 | -9 | 1 | -2 | -11 | 34*
O=C(c1ccccc1)N1CCC(c2nc3ccccc3o2)CC1 | -1 | 2 | . | . | .
COc1ccc(Cn2c(C3CCCCC3)nc3c(c(=O)c4ccccc4n3C)c2=O)cc1 | -3 | 5 | -3 | -16 | 42*
CC1CCN(CCCCOc2ccccc2[N+](=O)[O-])CC1 | -26 | 1 | 0 | -28 | 80*
COC(=O)c1ccc(C(=O)OC)c(NC(=O)C2CC(=O)N(C3CCCC3)C2)c1 (configuration not stated) | . | . | -2 | 1 | .
Cc1ccc(C)c(NC(=O)CN2C(=O)NC(CCc3ccccc3)C2=O)c1 (configuration not stated) | . | . | -6 | -6 | .
Cc1cccc(S(=O)(=O)c2c(N)n(Cc3ccco3)c3nc4ccccc4nc23)c1 | 45* | 3 | -3 | -9 | 4
Cc1cc(C)cc(N(CC(=O)N2CCCCCC2)S(C)(=O)=O)c1 | -2 | -1 | 7 | 2 | 34*
O=c1[nH]c(C2CCN(S(=O)(=O)c3ccccc3C(F)(F)F)CC2)nc2c1nnn2Cc1cccc(F)c1 | 5 | 0 | 5 | -1 | 43*
O=C(Cn1c2[n+](c3ccc(C(F)(F)F)cc31)CCCCC2)Nc1ccc(Br)cc1 | -25 | 0 | -3 | -9 | 56*
CC(C)CNc1ncnc2c1sc1nc(N3CCOCC3)c3c(c12)CC(C)(C)OC3 | 4 | 0 | -3 | 2 | 33*
COc1ccc(C)cc1NC(=O)CSc1nc2ccccc2nc1N1CC(C)OC(C)C1 (configuration not stated) | -1 | 0 | -1 | -2 | 38*
O=C(NC1CC2CCC(C1)N2Cc1ccccc1)c1ccccc1Cl (configuration not stated) | -21 | 2 | -1 | -3 | 75*
COc1ccc(CN(Cc2ccco2)c2cnc(S(C)(=O)=O)nc2C(=O)Nc2ccc(C)c(Cl)c2)cc1 | -15 | . | . | . | .
CC(NC(=O)c1ccc2c(c1)sc1nc(-c3ccccc3)cn12)C12CC3CC(CC(C3)C1)C2 (configuration not stated) | -9 | 2 | . | . | .
COc1ccccc1CNC(=O)c1cccc(NC(=O)N2CCSc3ncccc32)c1 | . | -1 | . | . | .
COC(=O)CN1C(c2cccc(Cl)c2)=Nc2ccc(Cl)cc2C1c1ccccc1 (configuration not stated) | -13 | -2 | -2 | -36 | 21
CCC1CN(CC(=O)NCc2cccc(Br)c2)c2ccccc2S1 (configuration not stated) | 9 | -1 | . | . | .
O=C(CN1C(=O)NC2(CCCCCC2)C1=O)Nc1ccc(Br)cc1Br | 16 | 0 | -1 | 2 | 37*
Cc1cccc(OCc2ccc(-c3nc(C#N)c(NCCN(C)C)o3)o2)c1 | 20 | -2 | . | . | .
COC(=O)c1ccc(/C=N/NC(=O)CC(=O)NCc2cccnc2)cc1 | -2 | 0 | -2 | -2 | -3
COc1cccc(-c2ccc3ncnc(NCc4cccc(C)c4)c3c2)c1 | -7 | 0 | . | . | -5
CCCCN(C)CCCNC(=O)c1ccc2c(c1)N(CC)C(=O)c1ccccc1S2=O (configuration not stated) | -32 | -1 | -4 | -19 | 70*
SMILES | D2 PAM-1 | D2 ag-1 | D2 ag-2 | D2 PAM-2 | D2 antag
CCN1CCN(c2ccc(S(=O)(=O)N3CCOCC3)cc2NC(=O)CC(NC(C)=O)c2ccccc2)CC1 (configuration not stated) | . | . | -3 | 0 | .
CCCCCCNCc1ccc(Br)cc1 | -21 | 0 | -2 | -27 | 30*
CCCCn1c(-c2nonc2N)nc2ccccc21 | 0 | 1 | -1 | -21 | 1
CCC(Oc1ccccc1)C(=O)Nc1ccccc1C(=O)N1CCCCC1 (configuration not stated) | -14 | 0 | -2 | 69* | -13
CCCNC(=O)COc1ncnc2sccc12 | 14 | 2 | 7 | 7 | 33*
CCCC(=O)N(CCN(C(=O)CCC)c1ccccc1)c1ccccc1 | 31* | 1 | -1 | -9 | -9
CCN1CCN(c2c(S(=O)(=O)c3ccc(C)c(C)c3)cnc3ccc(F)cc23)CC1 | -21 | -1 | -5 | -12 | 37*
CCN(CC)c1ccc2cc(-c3nc4sc5c(c4c(=O)[nH]3)CCC(C(C)(C)C)C5)c(=O)oc2c1 (configuration not stated) | 0 | -1 | . | . | .
Cc1ccc(NC(=O)CCC(=O)c2ccccc2)cc1 | . | . | 0 | -7 | .
NC(=O)CCC(NC(=O)c1ccc(Cl)cc1)C(=O)NCCc1ccc2c(c1)OCCO2 (configuration not stated) | 8 | 0 | -6 | -11 | 42*
Cc1ccc2c(c1)c1c(c(=O)n(-c3ccccc3C)c(=O)n1Cc1cccc(F)c1)n2C | -1 | . | . | . | .
O=C(CCc1ccc(O)c(O)c1)N/N=C/c1cc2c(cc1[N+](=O)[O-])OCO2 | -1 | 1 | ? | 2 | -5
COCC(=O)N(Cc1cc2ccc(C)c(C)c2n2nnnc12)C1CCCC1 | 37* | 0 | 1 | -3 | 8
NC(=O)c1nn(CC(=O)Nc2cccc(S(=O)(=O)N3CCCC3)c2)c(=O)c2ccccc12 | -10 | 0 | -1 | -3 | 44*
Cc1c(C(=O)NCCCN2CCCC2=O)oc2ccc(S(=O)(=O)N3CCOCC3)cc12 | -4 | 1 | -2 | -6 | 44*
O=C(c1ccc(F)cc1)C1CCN(C(=O)c2ccc(F)cc2)CC1 | 1 | 0 | -2 | 1 | 41*
COc1ccc(CCNC(=O)C2CCCN(c3ncccn3)C2)cc1 (configuration not stated) | 7 | 0 | 5 | -6 | 6
CC1(C(=O)Nc2ccc3c(c2)OCO3)CCN1C(=O)C1CCCCC1 (configuration not stated) | . | . | 6 | -3 | .
Cc1cc(C)c(S(=O)(=O)N2CCN(c3ccc([N+](=O)[O-])c(NCc4ccco4)c3)CC2)c(C)c1 | 0 | -1 | 0 | -14 | -2
COC(=O)C1CSC2c3ccccc3C(=O)N12 (configuration not stated) | . | . | -4 | -10 | .
C#CCOCCOCCOCCNc1nc(N2CCN(C(=O)[C@H](C)n3cc(CCCN=C(N)N)nn3)CC2)nc(N2CCN(C(=O)[C@H](CCCCN)n3cc(CCCC)nn3)CC2)n1 | -2 | 0 | . | . | 31*
O=C(Cn1c(=O)n(Cc2ccco2)c(=O)c2sc3ccccc3c21)Nc1ccccc1C(F)(F)F | -2 | 1 | . | . | .
COc1ccc(N2CCN(C(c3ccccc3F)c3sc4nc(-c5ccco5)nn4c3O)CC2)cc1 (configuration not stated) | -3 | 0 | . | . | .
N/C(CN1CCCC1=O)=N\OC(=O)c1ccc(Cl)cc1 | 16 | 0 | 2 | 14 | -2

Screening results: PubChem BioAssay, National Center for Advancing Translational Sciences (NCATS)
